# Reference: PubChem BioAssay (Tox21)
# Active and inactive are the calls of the source. Where a call stands in place of a potency, no number is given. Unless noted, calls come from the whole dose curve; as a rule, active = well fitted curve in the direction sought with a large enough effect in the repeat runs; inconclusive = weak or mixed curves; inactive = no such curve, though single readings can be large; an effect the other way counts as inactive or inconclusive.
# Key:
# [1] = qHTS assay to identify small molecule antagonists of the thyroid receptor (TR) signaling pathway - cell viability counter screen (AID 743064); note: nearly all actives have a fitted effect of over 50% in size; note: potency is the fitted concentration of half-maximal effect
# Method in brief: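 Same-well viability check: GH3.TRE-Luc cells stimulated with 1 nM T3 alongside test compound for 23.5 h, followed by CellTiter-Fluor fluorescence.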
# [2] = qHTS assay to identify small molecule antagonists of the thyroid receptor (TR) signaling pathway (AID 743065); note: nearly all actives have a fitted effect of over 55% in size; note: potency is the fitted concentration of half-maximal effect
# Method in brief: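 Antagonism measured as loss of luciferase signal in GH3 cells stably carrying a TRE-luciferase reporter, co-treated with compound and T3 (1 nM final) for 23.5 h at 37 C. Viability was read in the same well by CellTiter-Fluor.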
# [3] = test system: thyroid hormone receptor (rat, GH3 cells); assay: qHTS assay to identify small molecule agonists of the thyroid receptor (TR) signaling pathway (AID 743066; calls by dose curve)
# [4] = target: Estrogen receptor (Homo sapiens) (UniProt P03372); assay: qHTS assay to identify small molecule antagonists of the estrogen receptor alpha (ER-alpha) signaling pathway (AID 743069; active = well fitted curve in the direction sought with a large enough effect in the signal ratio in the repeat runs, not every such curve was filed as active; inconclusive = weak or mixed curves, or effect the other way; inactive = no such curve, though single readings can be large or run the other way; the % refers to the signal ratio; note: potency is the fitted concentration of half-maximal effect)
# Method in brief: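 Antagonist mode: compounds in DMSO were co-added with 17beta-estradiol to ER-alpha-bla HEK293 cells (2% charcoal-stripped serum) and left 18 h at 37C. Reporter inhibition was measured as FRET fluorescence after 2 h LiveBLAzer substrate at room temperature.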
# [5] = qHTS assay to identify small molecule antagonists of the estrogen receptor alpha (ER-alpha) signaling pathway - cell viability counter screen (AID 743074; calls by dose curve;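 note: HEK293 cells carrying ER-alpha-UAS-bla reporter stimulated with 17beta-estradiol; nearly all actives have a fitted effect of over 45% in size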)
# [6] = target: Estrogen receptor (Homo sapiens) (UniProt P03372); assay: qHTS assay to identify small molecule agonists of the estrogen receptor alpha (ER-alpha) signaling pathway (AID 743075; calls by dose curve;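 note: HEK293 GripTite cells with ER-alpha and UAS-driven beta-lactamase reporter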)
# [7] = qHTS assay to identify small molecule antagonists of the estrogen receptor alpha (ER-alpha) signaling pathway using the BG1 cell line (AID 743080; calls by dose curve;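 note: BG1 cells stimulated with 17beta-estradiol alongside compound; nearly all actives have a fitted effect of over 25% in size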; note: potency is the fitted concentration of half-maximal effect)
# Method in brief: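 BG1Luc4E2, endogenous ER-alpha, 4xERE-luc; 5 d charcoal-stripped FBS, phenol red free; 24 h plating; cpd + 17beta-estradiol 21.5 h, 37 C/5% CO2; CellTiter-Fluor viability 30 min, then ONE-Glo luciferase 30 min RT.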
# [8] = qHTS assay to identify small molecule antagonists of the estrogen receptor alpha (ER-alpha) signaling pathway using the BG1 cell line - cell viability counter screen (AID 743081);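 note: compound given together with 17beta-estradiol as the ER stimulus; nearly all actives have a fitted effect of over 45% in size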; note: potency is the fitted concentration of half-maximal effect
# [9] = target: Aromatase (Homo sapiens) (UniProt P11511); assay: qHTS assay to identify aromatase inhibitors (AID 743083); note: nearly all actives have a fitted effect of over 55% in size; note: potency is the fitted concentration of half-maximal effect
# [10] = target: Estrogen receptor (Homo sapiens) (UniProt P03372); assay: qHTS assay to identify small molecule agonists of the estrogen receptor alpha (ER-alpha) signaling pathway using the BG1 cell line (AID 743079); conditions: BG1Luc4E2 cells, ERE-luciferase agonist, 22 h; activation: at 70.3 µM (top of the series); note: nearly all actives have a fitted effect of over 20% in size; note: potency is the fitted concentration of half-maximal effect
# Chain of Aromatase (Homo sapiens) (P11511 whole entry, looked up): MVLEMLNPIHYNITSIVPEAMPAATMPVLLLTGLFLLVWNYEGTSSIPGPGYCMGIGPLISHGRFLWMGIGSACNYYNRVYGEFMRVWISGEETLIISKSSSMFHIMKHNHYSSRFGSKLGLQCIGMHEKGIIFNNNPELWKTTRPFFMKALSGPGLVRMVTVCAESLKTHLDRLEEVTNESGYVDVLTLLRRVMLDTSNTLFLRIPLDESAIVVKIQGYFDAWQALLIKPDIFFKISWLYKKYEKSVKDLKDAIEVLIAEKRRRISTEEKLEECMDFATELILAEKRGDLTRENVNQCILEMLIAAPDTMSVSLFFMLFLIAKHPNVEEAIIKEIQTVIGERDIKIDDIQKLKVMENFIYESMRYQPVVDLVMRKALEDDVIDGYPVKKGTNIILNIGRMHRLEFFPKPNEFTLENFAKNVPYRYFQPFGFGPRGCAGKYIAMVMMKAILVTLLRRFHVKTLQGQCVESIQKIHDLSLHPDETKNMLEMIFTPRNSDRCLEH
# Chain of Estrogen receptor (Homo sapiens) (P03372 whole entry, looked up): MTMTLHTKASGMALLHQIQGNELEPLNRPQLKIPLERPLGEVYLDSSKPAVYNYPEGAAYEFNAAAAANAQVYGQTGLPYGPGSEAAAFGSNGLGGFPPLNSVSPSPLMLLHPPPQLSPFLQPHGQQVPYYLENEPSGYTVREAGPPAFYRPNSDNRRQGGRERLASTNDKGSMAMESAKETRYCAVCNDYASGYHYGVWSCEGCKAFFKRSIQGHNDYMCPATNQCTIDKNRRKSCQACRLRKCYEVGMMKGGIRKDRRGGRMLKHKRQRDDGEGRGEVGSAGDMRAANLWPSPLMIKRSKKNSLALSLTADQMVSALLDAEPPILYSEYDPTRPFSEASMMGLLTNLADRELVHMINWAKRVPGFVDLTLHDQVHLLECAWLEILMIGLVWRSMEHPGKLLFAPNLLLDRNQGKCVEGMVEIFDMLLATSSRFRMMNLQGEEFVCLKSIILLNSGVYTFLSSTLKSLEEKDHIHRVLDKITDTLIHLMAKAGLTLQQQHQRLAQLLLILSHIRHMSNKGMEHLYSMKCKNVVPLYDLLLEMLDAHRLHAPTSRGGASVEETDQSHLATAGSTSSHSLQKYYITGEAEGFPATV
Compound,Potency [1],Potency [2],Potency [3],Potency [4],Potency [5],Potency [6],Potency [7],Potency [8],Potency [9],Potency [10]
CC(C)(C)CC(C)(C)c1cc(Cc2cc(C(C)(C)CC(C)(C)C)cc(-n3nc4ccccc4n3)c2O)c(O)c(-n2nc3ccccc3n2)c1,inactive,inactive,inactive,inactive,inactive,inactive,inactive,inactive,inactive,–
CCC(Cc1c(I)cc(I)c(O)c1I)C(=O)O (centres undefined),inactive,inactive,inactive,inactive,inactive,–,inactive,inactive,inactive,–
CCCC(=O)N1CCCN(c2nc(N)c3cc(OC)c(OC)cc3n2)CC1,inactive,inactive,inactive,inactive,inactive,inactive,inactive,inactive,inactive,–
C=C[C@]1(C)C[C@@H](OC(=O)CSC(C)(C)CNC(=O)[C@H](N)C(C)C)[C@]2(C)[C@H](C)CC[C@]3(CCC(=O)[C@H]32)[C@@H](C)[C@@H]1O,2.66 µM (active),13.3 µM (active),inactive,inactive,inactive,inactive,–,5.96 µM (active),21.1 µM (active),–
CC[C@@]1(O)C(=O)OCc2c1cc1n(c2=O)Cc2cc3c([N+](=O)[O-])cccc3nc2-1,2.37 µM (active),0.473 µM (active),inactive,4.77 µM [inconclusive] (active),inactive,inactive,0.266 µM (active),–,0.596 µM (active),–
O=C1c2ccccc2C(=O)C1c1ccc(Cl)cc1,inactive,inactive,inactive,inactive,inactive,inactive,inactive,–,inactive,inactive
CC(C)(CO)[C@@H](O)C(=O)NCCCC(=O)O,inactive,inactive,inactive,inactive,inactive,inactive,inactive,inactive,inactive,–
NC(N)=NCC1COc2ccccc2O1 (centres undefined),inactive,inactive,inactive,inactive,inactive,inactive,inactive,–,inactive,inactive
CCCC(CCC)C(N)=O,inactive,inactive,inactive,inactive,inactive,inactive,inactive,–,inactive,inactive
CCOC(=O)Cc1cccc(-c2cc(CCCCCCc3ccc(O[C@H]4O[C@H](COC(C)=O)[C@@H](OC(C)=O)[C@H](OC(C)=O)[C@@H]4OC(C)=O)c(-c4cccc(CC(=O)OCC)c4)c3)ccc2O[C@H]2O[C@H](COC(C)=O)[C@@H](OC(C)=O)[C@H](OC(C)=O)[C@@H]2OC(C)=O)c1,inactive,inactive,inactive,inactive,inactive,inactive,inactive,–,inactive,inactive
NC(Cc1ccccc1)C(=O)O (centres undefined),inactive,inactive,inactive,inactive,inactive,inactive,inactive,inactive,inactive,–
CCOC(=O)O[C@]1(C(=O)COC(=O)CC)CC[C@H]2[C@@H]3CCC4=CC(=O)C=C[C@]4(C)[C@H]3[C@@H](O)C[C@@]21C,inactive,inactive,inactive,inactive,inactive,inactive,–,inactive,inactive,inactive
COc1ccc(/C=C/C(=O)OCCC(C)C)cc1,inactive,inactive,inactive,inactive,inactive,inactive,–,inactive,inactive,–
COc1ccc2cc([C@H](C)CO)ccc2c1,inactive,inactive,inactive,inactive,inactive,inactive,–,inactive,inactive,33.5 µM (active)
O=S(=O)(O)c1cc(O)c2c(N=Nc3ccc(Nc4ccccc4)c4c(S(=O)(=O)O)cccc34)cc(S(=O)(=O)O)cc2c1,26.6 µM (active),23.7 µM (active),inactive,inactive,inactive,inactive,–,15 µM (active),23.7 µM (active),–
CC#CCC(C)[C@H](O)/C=C/[C@@H]1[C@H]2C/C(=C/CCCC(=O)O)C[C@H]2C[C@H]1O (some centres undefined),inactive,inactive,inactive,inactive,inactive,inactive,inactive,–,inactive,29.8 µM (active)
CC(O)[C@@H]1NC(=O)[C@H](Cc2ccccc2)NC(=O)[C@H](C(C)O)NC(=O)[C@H](CCCCN)NC(=O)[C@H](Cc2c[nH]c3ccccc23)NC(=O)[C@H](Cc2ccccc2)NC(=O)[C@H](Cc2ccccc2)NC(=O)[C@H](CC(N)=O)NC(=O)[C@H](CCCCN)NC(=O)[C@@H](NC(=O)CNC(=O)[C@H](C)N)CSSC[C@@H](C(=O)O)NC(=O)[C@H](CO)NC1=O (some centres undefined),inactive,inactive,inactive,inactive,inactive,inactive,inactive,inactive,inactive,inactive
CCC(C)(C)OC(=O)N[C@@H](Cc1c[nH]c2ccccc12)C(=O)N[C@@H](CCSC)C(=O)N[C@@H](CC(=O)O)C(=O)N[C@@H](Cc1ccccc1)C(N)=O,inactive,inactive,inactive,inactive,inactive,inactive,inactive,–,inactive,inactive
COc1cc(C[C@@H]2NCCc3cc(O)c(O)cc32)cc(OC)c1OC,inactive,inactive,inactive,inactive,inactive,inactive,inactive,–,inactive,inactive
O=S(=O)(O)Oc1ccc(C(c2ccc(OS(=O)(=O)O)cc2)c2ccccn2)cc1,inactive,inactive,inactive,inactive,inactive,inactive,inactive,–,inactive,inactive
CC(C)(C)CC(=O)OCC(=O)[C@@]12OC(C)(C)O[C@@H]1C[C@H]1[C@@H]3CCC4=CC(=O)C=C[C@]4(C)[C@@]3(F)[C@@H](O)C[C@@]12C,inactive,inactive,inactive,–,inactive,–,–,–,inactive,inactive
Cc1c(N)nc(C(CC(N)=O)NCC(N)C(N)=O)nc1C(=O)NC(C(=O)NC(C)C(O)C(C)C(=O)NC(C(=O)NCCc1nc(-c2nc(C(=O)NCCCN[C@@H](C)c3ccccc3)cs2)cs1)C(C)O)C(O[C@@H]1O[C@@H](CO)[C@@H](O)[C@H](O)[C@@H]1O[C@H]1O[C@H](CO)[C@@H](O)[C@H](OC(N)=O)[C@@H]1O)c1cnc[nH]1 (some centres undefined),1.68 µM (active),3.76 µM (active),inactive,–,inactive,–,–,inactive,–,–
CC(=O)[C@@]1(O)CC[C@H]2[C@@H]3C=C(Cl)C4=CC(=O)CC[C@]4(C)[C@H]3CC[C@@]21C,inactive,29.8 µM (active),inactive,–,inactive,inactive,–,–,inactive,29.8 µM (active)
Cc1ccc(/C(=C\CN2CCCC2)c2cccc(/C=C/C(=O)O)n2)cc1,inactive,inactive,inactive,–,inactive,–,–,inactive,–,–
